Measurements from PubChem BioAssay.
The source made the active and inactive calls. Unless noted, no rule for the calls is given here.

Assays:
[1] = tested on: XIP peptide (Xip251-270) binding; assay: small-molecule binders of XIP peptide, primary screen, biochemical, small-molecule microarray, fluorescence 635/667 nm, 0.1 µg/mL protein (AID 1182); conditions: fluorescent protein binding, 635 nm, higher = more signal, called active from +8 up or from −8 down
XIP peptide (Xip251-270) = assay: small-molecule binders of XIP peptide, primary screen, biochemical, small-molecule microarray, fluorescence 635/667 nm, 0.5 µg/mL protein (AID 1183); conditions: small-molecule microarray binding, fluorescence 635 nm; higher = more signal
[2] = Plasmodium falciparum growth inhibition, primary screen, strain 3D7, DAPI fluorescence, 100 nL (AID 1184);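 also: parasites grown inside human red blood cells in medium with human serum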; conditions: P. falciparum 3D7 growth, 3 d, higher = more signal
[3] = target: Homeobox protein Hox-A13 (Mus musculus) (UniProt Q62424); assay: inhibitors of HoxA13-DNA binding, primary screen, biochemical, fluorescence polarization, labeled oligonucleotide (AID 1185); conditions: 15 min, higher = more signal, called active from +8 up or from −8 down
[4] = inhibitors of hydroxyurea-induced Chk1 phosphorylation, primary screen, imaging, HeLa, phospho-Chk1 antibody, percent positive cells (AID 1186); conditions: hydroxyurea-induced phospho-Chk1 immunofluorescence imaging, higher = more signal
[5] = inhibitors of hydroxyurea-induced Chk1 phosphorylation, primary screen, imaging, HeLa, phospho-Chk1 nuclear intensity (AID 1187); conditions: hydroxyurea-induced phospho-Chk1 immunofluorescence imaging, higher = more signal

Homeobox protein Hox-A13 (Mus musculus), sequence (Q62424 whole entry, looked up): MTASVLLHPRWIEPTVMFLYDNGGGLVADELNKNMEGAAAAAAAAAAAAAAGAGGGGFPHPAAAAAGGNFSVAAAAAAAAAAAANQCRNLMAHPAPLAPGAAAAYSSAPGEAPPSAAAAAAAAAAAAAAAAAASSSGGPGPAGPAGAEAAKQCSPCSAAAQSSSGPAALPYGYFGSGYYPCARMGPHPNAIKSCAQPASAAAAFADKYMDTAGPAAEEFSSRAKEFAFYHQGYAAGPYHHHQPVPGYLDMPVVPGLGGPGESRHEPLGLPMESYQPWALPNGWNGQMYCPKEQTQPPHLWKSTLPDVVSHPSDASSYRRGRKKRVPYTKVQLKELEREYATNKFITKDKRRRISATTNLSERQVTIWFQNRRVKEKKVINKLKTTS

Row | SMILES | composite z-score [1] | composite z-score (XIP peptide (Xip251-270)) | z-score [2] | z-score [3] | z-score [4] | z-score [5]
1 | COC(=O)[C@@]1(Cc2ccc(OC)cc2)[C@H]2c3cc(C(=O)N(C)C)n(Cc4ccccn4)c3C[C@H]2CN1C(=O)c1ccccc1 | 0.544 (inactive) | -0.765 | -1.54 | -5.52 (inactive) | -0.276 (inactive) | -0.406 (inactive)
2 | COCCOC(=O)N1C(=O)[C@@]2(c3cc(C#CCC(C(=O)OC)C(=O)OC)ccc31)[C@H](c1ccccc1OCCO)N1[C@H](c3ccccc3)[C@H](c3ccccc3)OC(=O)[C@H]1[C@@H]2C(=O)NC[C@H](O)c1ccccc1 | 1.42 (inactive) | 0.705 | -2.31 | -1.77 (inactive) | -0.0638 (inactive) | -0.19 (inactive)
3 | C=CCC(OC(C)=O)[C@@H]1[C@@H](N(Cc2ccc(-c3ccccc3)cc2)C(=O)Cc2ccc(OC)cc2)c2cc(OCCCO)ccc2N1C(=O)Cc1ccc2ccccc2c1 (some centres not stated) | 1.46 (inactive) | -0.282 | -0.874 | -1.62 (inactive) | 0.802 (inactive) | 0.325 (inactive)
4 | O=C1C2C=CC(C(O)Cc3ccccc3)N(n3cnnc3)C2C(=O)N1Cc1ccccc1 (configuration not stated) | -0.139 (inactive) | 0.686 | -1.29 | -3.18 (inactive) | -0.179 (inactive) | -0.472 (inactive)
5 | COC(=O)C(CC#Cc1ccc2c(c1)[C@]1(C(=O)N2)[C@H](c2ccc(OCCO)cc2)N2[C@H](c3ccccc3)[C@H](c3ccccc3)OC(=O)[C@H]2[C@@H]1C(=O)Nc1nc2ccccc2s1)C(=O)OC | 0.081 (inactive) | 0.54 | -1.79 | 0.63 (inactive) | -0.378 (inactive) | -0.763 (inactive)
6 | O=C(CS)NCCCCCCNC(=O)[C@@H]1C[C@@H]2C(=O)N[C@@H](Cc3ccccc3)C(=O)N2[C@@H]1c1cccc(OCCO)c1 | 0.644 (inactive) | 0.763 | 1.17 | -2.64 (inactive) | 0.835 (inactive) | 1.17 (inactive)
7 | [N-]=[N+]=Nc1ccccc1[C@@H]1OC(c2ccc(OCCCO)cc2)=N[C@]1(Cc1ccccc1)C(=O)N1CCOCC1 | 0.665 (inactive) | 0.632 | -2.32 | -4.82 (inactive) | -0.208 (inactive) | -0.0135 (inactive)
8 | COc1ccc([Si](C)(C)[C@H]2[C@H](CC(=O)N3Cc4ccccc4C[C@H]3CO)O[C@@]3(C(=O)N(Cc4cccc(N5CCC5=O)c4)c4ccccc43)[C@@H]2C)cc1 | 0.177 (inactive) | 0.719 | -2.33 | -2.97 (inactive) | -0.227 (inactive) | -0.0325 (inactive)
9 | CCC[C@@H]1C[C@@]1(CCC)[C@@H](NC(=O)c1ccccc1)c1cccc(Cl)c1 | 0.11 (inactive) | -0.211 | -0.348 | 2.13 (inactive) | -0.769 (inactive) | -0.608 (inactive)
10 | NC(=O)[C@@H]1[C@H]2C(=O)O[C@H](c3ccccc3)[C@H](c3ccccc3)N2[C@H](c2ccc(O)cc2)[C@@]12C(=O)Nc1ccccc12 | 0.138 (inactive) | 0.507 | -1.28 | -5.09 (inactive) | -0.0838 (inactive) | -0.0447 (inactive)
11 | COc1ccc(-c2cc3c(c(-c4ccc(Oc5ccccc5)cc4)n2)[Si](C(C)C)(C(C)C)OC3)cn1 | -0.0527 (inactive) | 0.0792 | -1.34 | -1.79 (inactive) | -0.265 (inactive) | 0.0655 (inactive)
12 | C=C[C@@H](COC(=O)OC(C)(C)C)N(Cc1ccc(OC)cc1)S(=O)(=O)c1ccc(Br)cc1 | 0.323 (inactive) | 0.219 | 0.605 | -0.981 (inactive) | 0.344 (inactive) | 0.447 (inactive)
13 | O=C(c1ccccc1)N1C(=O)[C@]2(COC(c3ccc(OCCCO)cc3)=N2)Cc2ccccc21 | 0.819 (inactive) | 0.908 | -2.14 | -5.86 (inactive) | -0.255 (inactive) | -0.361 (inactive)
14 | O=C(c1ccccc1)N1Cc2ccccc2C[C@@]2(COC(c3ccc(OCCCO)cc3)=N2)C1=O | 1.45 (inactive) | 0.751 | -2.26 | -4.77 (inactive) | -0.221 (inactive) | 0.159 (inactive)
15 | COCC(=C=CC[C@@H](O)c1cccc(OCCO)c1)C[C@@H](O)c1ccccn1 | 1.36 (inactive) | 0.141 | -1.2 | -4.8 (inactive) | -1.08 (inactive) | -0.725 (inactive)
16 | CCS[C@H]1[C@@H](C(=O)O)[C@H](c2ccc(C)cc2)N(S(=O)(=O)c2ccc(C)cc2)[C@@H]1CC | 0.458 (inactive) | 0.327 | 0.184 | -2.35 (inactive) | -0.72 (inactive) | -0.307 (inactive)
17 | CCc1cccc(NC(=O)O[C@H]2[C@H](OC(=O)Nc3ccccc3-c3ccccc3)[C@@H](OC(=O)Nc3ccccc3-c3ccccc3)[C@@H](OC)O[C@@H]2CO)c1 | 1.04 (inactive) | 0.859 | -1.8 | -2.99 (inactive) | 0.167 (inactive) | 0.62 (inactive)
